# Data published in ChEMBL document CHEMBL3988442, “University of Dundee, Small-Polar-MMV Screening Library” (2021).
# About 13,000 (27%) of roughly 48,000 compounds showed an effect of 50% or more. The list shows a part of the results.
# System: Wolbachia pipientis
# Assay: Anti-Wolbachia Cell-Based Screen
# Assay type: functional
# Set-up: scale not given: in the data most compounds retested in dose-response had high values
# Conditions: 5 µM
row,SMILES,Percent Effect
1,CCN(C(=O)c1ccc2nnc(C3CCN(CCOC)C3)n2c1)C(C)C.O=C(O)C(F)(F)F (configuration not stated),2.172%
2,O=C(NCC(F)F)N1CCC(n2ccc(C(F)(F)F)n2)CC1,4.357%
3,CNC(=O)C1(c2cnccn2)CCCN1C(=O)c1ccccn1 (configuration not stated),81.35%
4,Cc1nccn1-c1cccc(C2CCCN(C3CCCC3)C2)n1 (configuration not stated),98.22%
5,O=C(C[C@H]1[C@H]2CN(C(=O)c3cccnc3)C[C@@H]12)Nc1cccnc1,-0.113%
6,Cc1ccc2cc(CNCCCO)c(=O)[nH]c2c1,-12.61%
7,CCN1CCCC1CN(Cc1ccoc1)CC1CCN(CCOC)CC1 (configuration not stated),3.887%
8,CN(Cc1cc(F)ccc1C#N)CC(C)(CO)CO,8.99%
9,Cc1ccc2c(c1)OC(C)(C)CC2NC(=O)C1CCN(S(C)(=O)=O)CC1 (configuration not stated),-7.671%
10,CNC(=O)N1Cc2cc(F)ccc2C2(CCN(C)CC2)C1.Cl,3.324%
11,O=C(c1cccc(CO)n1)N1CCOC(c2ccc(Cl)c(Cl)c2)C1 (configuration not stated),-12.21%
12,CCc1noc(CNC2CCCN(Cc3noc(C4CC4)n3)C2)n1 (configuration not stated),122.3%
13,Cc1cc(C)n(C2CCCN(C(=O)COCC(F)(F)F)C2)n1 (configuration not stated),-14.38%
14,CC(C)N1C(=O)CC(NC(=O)c2cc(Cl)sc2Cl)C1=O (configuration not stated),-12.95%
15,CNC(=O)[C@H]1CC[C@@H]2[C@@H](CCN2C(=O)N(C)C)O1,-9.576%
16,CC1=NN(c2ccc(C(=O)N3CCCC(n4ccnc4)C3)cc2)CC1 (configuration not stated),-6.024%
17,Cc1nc(CN2C(=O)CC[C@@H]3[C@H]2CCN3C2CCOC2)cs1.O=C(O)C(F)(F)F (some centres not stated),91.6%
18,c1ccc2nc(NCC3(N4CCOCC4)CCSC3)cnc2c1 (configuration not stated),-14.05%
19,CC(C)c1nc(C2CCCN(C(=O)c3ccc4[nH]cnc4c3)C2)no1 (configuration not stated),1.919%
20,Cc1nn(CC(C)C)c(N(C)C)c1CNCc1cccc2c1OCO2,0.06204%
21,Cc1cc(C)n(C2CCCN(C(=O)c3ccc(NC4CC4)nc3)C2)n1 (configuration not stated),-9.75%
22,COc1cc(N2CCC3(C2)CN(c2cccnc2)C(=O)CN3C)ncn1 (configuration not stated),-13.12%
23,COCCN1CCC2(CCC(=O)N2Cc2csc(C)n2)CC1.O=C(O)C(F)(F)F.O=C(O)C(F)(F)F,99.3%
24,CC(NC(=O)NCCNc1cnccn1)c1cccs1 (configuration not stated),5.831%
25,CC(C)(C)c1cn(C2CCN(C(=O)c3cnccn3)CC2)nn1,-4.102%
26,CCN1CCC(NC(=O)CN2CCc3c(ncn3C3CC3)C2)CC1,104%

row,SMILES,Percent Effect
1,Cc1cnn(CC2CCCCN2C(=O)c2ccc3[nH]nnc3c2)c1 (configuration not stated),-1.412%
2,Cn1ccnc1-c1nccn1C[C@@H]1CCCN2CCCC[C@H]12,-12.88%
3,COCCNC(=O)Nc1ccn(-c2cccc(C(F)(F)F)c2)n1,3.521%
4,Cc1cnn(CCNCc2nnc(-c3ccccc3)o2)c1,127.3%
5,Cc1cc(C)n(C2CN(CCC(N)=O)C2)n1,109.9%
6,O=c1nc(SCc2cccnc2)c2c(n1CCO)CCC2,-0.5534%
7,Cc1csc(Nc2cc(C3CN(c4ccncn4)C3)nc(C)n2)n1,120.5%
8,CCn1nc2c(cc1=O)CN(CCCOc1ccc(C#N)cc1)CC2,-4.501%
9,CCOCC(=O)N1CCC(Cc2nnc(SC)n2C)CC1,5.722%
10,Clc1ccccc1-c1cc(CNc2ncnc3c2CCNCC3)no1,100.4%
11,CC(=O)N1CCCN(C(=O)Cc2ccc3c(c2)OCO3)CC1,1.177%
12,CC1=Nc2c(c(=O)[nH]n2C2CCCCC2)C(c2ccc(C(=O)O)cc2)S1 (configuration not stated),110.1%
13,COc1ccccc1OCC(=O)Nc1ncccc1OC(F)F,-1.305%
14,Cc1ccc(-c2cc(-c3nc(CN4CCN(C)CC4)no3)[nH]n2)s1,-11.14%
15,COc1cccc(S(=O)(=O)NC(=O)CC2CCCC2)c1,9.946%
16,Fc1ccccc1CC1CCN(Cc2ccccn2)CC1,-1.082%
17,CC1CN(c2ncnc3cccc(F)c23)CCO1 (configuration not stated),-3.165%
18,COc1ccccc1[C@@H]1CN(C(=O)Cc2csc(C)n2)C[C@H]1C(=O)O,12.9%
19,CCc1ccc(CN(CCN(C)C)Cc2ccc(C)s2)nc1,19.31%
20,Cn1ccc(CN2CCC(Oc3ccccc3)CC2)cc1=O,0.4399%
21,CCc1ccccc1C(=O)NS(=O)(=O)CCCC#N,-10.54%
22,O=C(O)C(F)(F)F.O=C1CC[C@]2(CC[C@@H](NCc3ccoc3)CC2)N1,-19.54%
23,Clc1cc(Cl)cc(OCCN2CCC(n3cncn3)CC2)c1,103.8%
24,Cn1c(SCc2noc(C(C)(C)C)n2)nnc1C1CCS(=O)(=O)C1 (configuration not stated),11.73%
25,CC(=O)c1cc(CN2C[C@@H](CN3CCCC3)[C@@H](CO)C2)n(C)c1,0.4917%
26,CCN(Cc1ccoc1)C(=O)c1cc2c(c(S(N)(=O)=O)c1)CCC2,-33.33%

row,SMILES,Percent Effect
1,N#CC(NC(=O)CCC(=O)NC1CCCC1)c1ccc(F)cc1F (configuration not stated),-15.9%
2,COc1ccc(S(=O)(=O)NCCCc2ccc(N(C)C)cc2)cc1F,8.354%
3,Cc1nc(-c2ccccc2)sc1CSCCC(N)=O,7.014%
4,CC(C)c1ncc(CN2C[C@@H](CN3CCCC3)[C@@H](CO)C2)cn1,-18.71%
5,CCc1nccc(CN2CCCC(CNC(=O)c3ccccn3)C2)n1 (configuration not stated),-4.435%
6,Cc1noc(C)c1CN(C)Cc1csc(-c2ncccn2)n1,0.1209%
7,CCC(=O)c1cccc(S(=O)(=O)NC(C)C#N)c1 (configuration not stated),-8.003%
8,CNc1nc(C2CCCN2C(C)=O)nc2c1CN(CCO)CC2.O=CO (configuration not stated),123.3%
9,CC(NC(=O)NCCCn1ccnc1)c1ccc2c(c1)OCCCO2 (configuration not stated),-3.282%
10,O=C(c1ccco1)N1CC[C@H]2[C@H]1CCN2S(=O)(=O)C1CC1,-8.248%
11,O=C1CC[C@H]2CN(c3ncc(F)cn3)CC[C@H]2N1CCc1c[nH]cn1,-5.494%
12,Cc1cc(=O)n(CCNS(=O)(=O)c2ccc(F)c(Cl)c2)cn1,79.22%
13,CCOCCN1CCN(Cc2nc(C)no2)CC1CC (configuration not stated),-13.77%
14,Cc1noc([C@H]2C[C@@H]3CCN(CC4CCOCC4)C[C@H]3O2)n1.O=C(O)C(F)(F)F,8.046%
15,CN1C(=O)CO[C@H](c2ccc(NC(=O)c3cccnc3)cc2)[C@H]1CO,-10.51%
16,CCN(CCn1cccn1)Cc1nc(-c2ccccc2F)oc1C,1.604%
17,Cn1nc(C(=O)N2CCC(Oc3ccc(C#N)cn3)CC2)ccc1=O,4.281%
18,CN(C)CCO[C@@H]1CC[C@H]2[C@H]1OCCN2C(=O)CCc1ccccc1.O=C(O)C(F)(F)F,-7.187%
19,CCNC(=O)N1CCC(Cc2cccc(C(N)=O)c2)C1 (configuration not stated),4.026%
20,Cl.NC(=O)C1CN(c2ccc(F)cc2)CCN1 (configuration not stated),113.5%
21,CC(C)OCC(=O)N1CCCN(Cc2ccc(C#N)cc2)CC1,-9.345%
22,CCN1CCO[C@@H]2CN(C(=O)c3ccc4[nH]ccc4c3)CC[C@@H]2C1.O=C(O)C(F)(F)F,-16%
23,CNC(=O)c1ccc(C2CN(C(=O)c3c[nH]nc3C)CCO2)nc1 (configuration not stated),101.4%
24,CCS(=O)(=O)N1C[C@H](c2nc(C)no2)C[C@H]2OCC[C@H]21,131.3%
25,OCCOc1ccc(NCc2cc(F)cc3cccnc23)cn1,-4.55%
26,CC(C)(C)c1cnc(CN2CCCC2Cn2cccn2)o1 (configuration not stated),3.93%

row,SMILES,Percent Effect
1,CN(C)CC1(O)CCN(C(=O)Cc2ccc3c(c2)CCCC3)C1 (configuration not stated),97.61%
2,CCc1nc(CN2CCOC(CNc3cccnn3)C2)cs1 (configuration not stated),75.15%
3,CC1(C(=O)N2CCOCC2)CN(CC2CCOCC2)CCO1 (configuration not stated),129.5%
4,CC(=O)N1CCC(C(=O)Nc2nnc(C(F)(F)F)[nH]2)CC1,-2.768%
5,Cc1cc(C(=O)NCc2ccnc(N(C)C)c2)c(C)o1,4.439%
6,COCC1CN(C(=O)Cc2ccccn2)Cc2ncn(C)c21 (configuration not stated),-6.541%
7,Cc1ccc(CN2CCc3ncnc(C4CCOC4)c3CC2)s1.O=C(O)C(F)(F)F (configuration not stated),-17.37%
8,COc1nn(C)c2c1CCCN(S(=O)(=O)c1cccc(C)c1)C2,0.0765%
9,CCn1cnc2c(c(Br)nn2C)c1=O,-4.609%
10,CCc1nc(CN(C)C2CCN(CC(=O)N3CCOCC3)C2)no1 (configuration not stated),114.4%
11,COc1cccc(CCC2CCCN(C(=O)c3ccccn3)C2)c1 (configuration not stated),-14.56%
12,NC(=O)NCCC(=O)N1CCC(c2cc(Cc3ccccc3)n[nH]2)CC1,-24.35%
13,Cc1nn(C)c(C)c1CCC(=O)N(C)Cc1ccc2nsnc2c1,27.84%
14,COCCCN(C)c1nc(-c2ccncc2)nc(C)c1C,-12.12%
15,Cc1cnn(C2CCCN(C(=O)c3c(C)oc(C)c3C)C2)c1 (configuration not stated),2.216%
16,Cn1ccnc1CN1CCN(c2ccc(C#N)cc2F)CC1,2.933%
17,O=C(O)C(F)(F)F.O=C(c1cscn1)N1CCc2ncnc(-c3cccnc3)c2CC1,99.58%
18,CCN(C)c1ccc(CNS(=O)(=O)CC2CCCO2)cc1F (configuration not stated),-7.103%
19,CC(C)N(C)C(=O)CSCc1ccc(S(=O)(=O)N(C)C)o1,-4.323%
20,O=C(C1CCCc2[nH]ncc21)N1CCCCCC1 (configuration not stated),7.18%
21,CCCN(CC)c1ccc(C(=O)N2CCCC2c2cnn(C)c2)cn1 (configuration not stated),104.2%
22,O=C(CN1C(=O)c2ccccc2CS1(=O)=O)c1ccccc1,-5.153%
23,O=C(NCC(O)c1ccc(Cl)s1)c1ccoc1 (configuration not stated),3.126%
24,O=C(Cc1ccc2c(c1)CCCC2)N[C@@H]1CC[C@@H](n2ccnc2)[C@@H]1O,128.7%
